The supplement of paper PMC8728848
Shown is part of a subset that was picked to be rich in the strongest signals.

Assays:
Experiment in all cases: glycan array binding signal (z-score within array); higher = stronger binding
Settings in all cases: glycan notation: IUPAC condensed, linker removed
[1] = molecular target: Neu5Ac(a2-6)Gal(b1-4)GlcNAc(b1-3)Gal(b1-4)GlcNAc(b1-3)Gal(b1-4)GlcNAc(b1-2)Man(a1-3)[Neu5Ac(a2-6)Gal(b1-4)GlcNAc(b1-3)Gal(b1-4)GlcNAc(b1-3)Gal(b1-4)GlcNAc(b1-2)Man(a1-6)]GalNAc
Procedure, shortened: (§1)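 Columns mapping to the same glycan were averaged after glycan names were converted to IUPAC-condensed notation. The data come from 3228 arrays in the Consortium for Functional Glycomics database, limited to those with an available protein sequence. Binding is reported as a within-array Z-score averaged across arrays of one protein sequence and across linkers.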

[2] = molecular target: Neu5Ac(a2-8)Neu5Ac(a2-8)Neu5Ac(a2-8)Neu5Ac(a2-3)[GalNAc(b1-4)]Gal(b1-4)Glc
Procedure, shortened: as §1

[3] = molecular target: Neu5Ac(a2-8)Neu5Gc(a2-3)Gal(b1-4)GlcNAc
Procedure, shortened: as §1

Neu5Ac(b2-6)GalNAc = molecular target: Neu5Ac(b2-6)GalNAc
Procedure, shortened: as §1

[4] = molecular target: Neu5Ac9Ac(a2-3)Gal(b1-3)GlcNAc
Procedure, shortened: as §1

[5] = molecular target: Neu5Ac9Ac(a2-6)Gal(b1-4)GlcNAc
Procedure, shortened: as §1

[6] = molecular target: Neu5Gc(a2-3)Gal(b1-3)GlcNAc
Procedure, shortened: as §1

[7] = molecular target: Fuc(a1-2)Gal(b1-3)GalNAc(b1-3)Gal(a1-4)Gal(b1-4)Glc
Procedure, shortened: as §1

[8] = molecular target: Fuc(a1-2)Gal(b1-3)GlcNAc(b1-3)[Fuc(a1-2)Gal(b1-3)GlcNAc(b1-6)]GalNAc
Procedure, shortened: as §1

[9] = molecular target: Fuc(a1-2)Gal(b1-4)[Fuc(a1-3)]GlcNAc
Procedure, shortened: as §1

[10] = molecular target: Fuc(a1-2)[Gal(a1-3)]Gal(b1-4)GlcNAc(b1-2)Man(a1-3)[Fuc(a1-2)[Gal(a1-3)]Gal(b1-4)GlcNAc(b1-2)Man(a1-6)]Man(b1-4)GlcNAc(b1-4)GlcNAc
Procedure, shortened: as §1

[11] = molecular target: Fuc(a1-2)[Gal(a1-3)]Gal(b1-4)[Fuc(a1-3)]GlcNAc(b1-3)GalNAc
Procedure, shortened: as §1

[12] = molecular target: Fuc(a1-2)[GalNAc(a1-3)]Gal(b1-3)GlcNAc
Procedure, shortened: as §1

[13] = molecular target: Fuc(a1-3)[Gal(b1-4)]GlcNAc(b1-3)GalNAc
Procedure, shortened: as §1

[14] = molecular target: Fuc(a1-3)[Gal3S(b1-4)]GlcNAc
Procedure, shortened: as §1

[15] = molecular target: Gal(a1-3)Gal(b1-3)GlcNAc(b1-2)Man
Procedure, shortened: as §1

Gal(a1-6)Glc = molecular target: Gal(a1-6)Glc
Procedure, shortened: as §1

[16] = molecular target: Gal(b1-3)GlcNAc(a1-6)Gal(b1-4)GlcNAc
Procedure, shortened: as §1

[17] = molecular target: Gal(b1-4)GlcNAc(b1-2)Man(a1-3)[Gal(b1-4)GlcNAc(b1-2)Man(a1-6)][Gal(b1-4)GlcNAc(b1-4)]Man(b1-4)GlcNAc(b1-4)[Fuc(a1-6)]GlcNAc
Procedure, shortened: as §1

[18] = molecular target: Gal(b1-4)GlcNAc(b1-2)Man(a1-3)[Gal(b1-4)GlcNAc(b1-2)Man(a1-6)][GlcNAc(b1-4)]Man(b1-4)GlcNAc(b1-4)[Fuc(a1-6)]GlcNAc
Procedure, shortened: as §1

[19] = molecular target: Gal(b1-4)GlcNAc(b1-2)[Gal(b1-4)GlcNAc(b1-6)]Man(a1-6)[GlcNAc(b1-4)][Gal(b1-4)GlcNAc(b1-2)Man(a1-3)]Man(b1-4)GlcNAc(b1-4)GlcNAc
Procedure, shortened: as §1

[20] = molecular target: Gal(b1-4)GlcNAc(b1-3)Gal(b1-3)GalNAc
Procedure, shortened: as §1

[21] = molecular target: Gal(b1-4)GlcNAc(b1-3)Gal(b1-4)GlcNAc(b1-2)Man(a1-3)[Gal(b1-4)GlcNAc(b1-3)Gal(b1-4)GlcNAc(b1-2)Man(a1-6)]Man(b1-4)GlcNAc(b1-4)[Fuc(a1-6)]GlcNAc
Procedure, shortened: as §1

Gal3S(b1-3)GalNAc = molecular target: Gal3S(b1-3)GalNAc
Procedure, shortened: as §1

[22] = molecular target: GlcA3S(b1-3)Gal(b1-4)GlcNAc(b1-2)Man
Procedure, shortened: as §1

[23] = molecular target: GlcNAc(a1-4)Gal(b1-4)GlcNAc(b1-3)Gal(b1-4)Glc
Procedure, shortened: as §1

[24] = molecular target: GlcNAc(a1-4)Gal(b1-4)GlcNAc(b1-3)Gal(b1-4)[Fuc(a1-3)]GlcNAc(b1-3)Gal(b1-4)[Fuc(a1-3)]GlcNAc
Procedure, shortened: as §1

[25] = molecular target: GlcNAc(b1-2)Man(a1-3)[GlcNAc(b1-2)Man(a1-6)]Man(b1-4)GlcNAc(b1-4)[Fuc(a1-6)]GlcNAc
Procedure, shortened: as §1

[26] = molecular target: GlcNAc(b1-2)[GlcNAc(b1-4)]Man(a1-3)[GlcNAc(b1-4)][GlcNAc(b1-2)[GlcNAc(b1-6)]Man(a1-6)]Man(b1-4)GlcNAc(b1-4)[Fuc(a1-6)]GlcNAc
Procedure, shortened: as §1

[27] = molecular target: GlcNAc(b1-2)[GlcNAc(b1-6)]Man(a1-6)[GlcNAc(b1-2)Man(a1-3)]Man(b1-4)GlcNAc(b1-4)GlcNAc
Procedure, shortened: as §1

[28] = molecular target: GlcNAc(b1-3)Gal(b1-4)GlcNAc(b1-2)Man(a1-3)[GlcNAc(b1-3)Gal(b1-4)GlcNAc(b1-2)Man(a1-6)]Man(b1-4)GlcNAc(b1-4)GlcNAc
Procedure, shortened: as §1

[29] = molecular target: GlcNAc(b1-3)Gal(b1-4)GlcNAc(b1-3)Gal(b1-4)GlcNAc
Procedure, shortened: as §1

[30] = molecular target: GlcNAc(b1-3)Gal(b1-4)GlcNAc(b1-3)Gal(b1-4)GlcNAc(b1-2)Man(a1-3)[GlcNAc(b1-3)Gal(b1-4)GlcNAc(b1-3)Gal(b1-4)GlcNAc(b1-2)Man(a1-6)]Man(b1-4)GlcNAc(b1-4)[Fuc(a1-6)]GlcNAc
Procedure, shortened: as §1

[31] = molecular target: GlcNAc(b1-3)[GlcNAc(b1-6)]GalNAc
Procedure, shortened: as §1

[32] = molecular target: Kdn(a2-3)Gal(b1-4)[Fuc(a1-3)]GlcNAc
Procedure, shortened: as §1

Man(b1-4)GlcNAc = molecular target: Man(b1-4)GlcNAc
Procedure, shortened: as §1

[33] = molecular target: Neu5Ac(a2-3)Gal(b1-3)GlcNAc6S
Procedure, shortened: as §1

[34] = molecular target: Neu5Ac(a2-3)Gal(b1-4)GlcNAc(b1-2)[Neu5Ac(a2-3)Gal(b1-4)GlcNAc(b1-4)]Man(a1-3)[GlcNAc(b1-4)][Neu5Ac(a2-3)Gal(b1-4)GlcNAc(b1-2)[Neu5Ac(a2-3)Gal(b1-4)GlcNAc(b1-6)]Man(a1-6)]Man(b1-4)GlcNAc(b1-4)GlcNAc
Procedure, shortened: as §1

[35] = molecular target: Neu5Ac(a2-3)Gal(b1-4)GlcNAc(b1-6)GalNAc
Procedure, shortened: as §1

[36] = molecular target: Neu5Ac(a2-3)Gal(b1-4)[Fuc(a1-3)]GlcNAc6S
Procedure, shortened: as §1

[37] = molecular target: Neu5Ac(a2-3)Gal6S(b1-4)GlcNAc
Procedure, shortened: as §1

[38] = molecular target: Neu5Ac(a2-3)[Neu5Ac(a2-6)]GalNAc
Procedure, shortened: as §1

[39] = molecular target: Neu5Ac(a2-6)Gal(b1-4)GlcNAc(b1-2)Man(a1-3)[GlcNAc(b1-4)][Neu5Ac(a2-6)Gal(b1-4)GlcNAc(b1-2)Man(a1-6)]Man(b1-4)GlcNAc(b1-4)GlcNAc
Procedure, shortened: as §1

[40] = molecular target: Neu5Ac(a2-6)Gal(b1-4)GlcNAc(b1-2)Man(a1-3)[Neu5Ac(a2-6)Gal(b1-4)GlcNAc(b1-2)Man(a1-6)]Man(b1-4)GlcNAc(b1-4)[Fuc(a1-6)]GlcNAc
Procedure, shortened: as §1

[41] = molecular target: Neu5Ac(a2-6)Gal(b1-4)GlcNAc(b1-2)Man(a1-6)[GlcNAc(b1-2)Man(a1-3)]Man(b1-4)GlcNAc(b1-4)GlcNAc
Procedure, shortened: as §1

[42] = molecular target: Neu5Gc(a2-3)Gal(b1-3)[Fuc(a1-4)]GlcNAc
Procedure, shortened: as §1

[43] = molecular target: Neu5Gc(a2-8)Neu5Gc(a2-6)Gal(b1-4)GlcNAc
Procedure, shortened: as §1

B1: SBD-G4S3-Fc (protein)
chain: MASIPSSASVQLDSYNYDGSTFSGKIYVKNIAYSKKVTVVYADGSDNWNNNGNIIAASFSGPISGSNYEYWTFSASVKGIKEFYIKYEVSGKTYYDNNNSANYQVSTGGGGSGGGGSGGGGSEFVPRDCGCKPCICTVPEVSSVFIFPPKPKDVLTITLTPKVTCVVVDISKDDPEVQFSWFVDDVEVHTAQTQPREEQFNSTFRSVSELPIMHQDWLNGKEFKCRVNSAAFPAPIEKTISKTKGRPKAPQVYTIPPPKEQMAKDKVSLTCMITDFFPEDITVEWQWNGQPAENYKNTQPIMDTDGSYFVYSKLNVQKSNWEAGNTFTCSVLHEGLHNHHTEKSLSHSPGAA
B1 was tested, and the “glycan array binding signal (z-score)” value [1] was 1.23, the “glycan array binding signal (z-score)” value [2] was -0.006 and the “glycan array binding signal (z-score)” value [3] was 7.21. For the same binder, the “glycan array binding signal (z-score)” value (Neu5Ac(b2-6)GalNAc) was -0.513, the “glycan array binding signal (z-score)” value [4] was 0.058 and the “glycan array binding signal (z-score)” value [5] was 0.039. The “glycan array binding signal (z-score)” value [6] was -0.167.

B2: Clec18Av1 (Homo sapiens), A5D8T8 (protein)
chain: MLHPETSPGRGHLLAVLLALLGTAWAEVWPPQLQEQAPMAGALNRKESFLLLSLHNRLRSWVQPPAADMRRLDWSDSLAQLAQARAALCGTPTPSLASGLWRTLQVGWNMQLLPAGLVSFVEVVSLWFAEGQRYSHAAGECARNATCTHYTQLVWATSSQLGCGRHLCSAGQAAIEAFVCAYSPRGNWEVNGKTIVPYKKGAWCSLCTASVSGCFKAWDHAGGLCEVPRNPCRMSCQNHGRLNISTCHCHCPPGYTGRYCQVRCSLQCVHGRFREEECSCVCDIGYGGAQCATKVHFPFHTCDLRIDGDCFMVSSEADTYYRARMKCQRKGGVLAQIKSQKVQDILAFYLGRLETTNEVIDSDFETRNFWIGLTYKTAKDSFRWATGEHQAFTSFAFGQPDNHGFGNCVELQASAAFNWNDQRCKTRNRYICQFAQEHISRWGPGS
B2 was tested, and the “glycan array binding signal (z-score)” value [7] was -0.849, the “glycan array binding signal (z-score)” value [8] was 4.48 and the “glycan array binding signal (z-score)” value [9] was -0.818. The “glycan array binding signal (z-score)” value [10] was 3.05, the “glycan array binding signal (z-score)” value [11] was -0.446 and the “glycan array binding signal (z-score)” value [12] was -0.502. For the same binder, the “glycan array binding signal (z-score)” value [13] was 1.02, the “glycan array binding signal (z-score)” value [14] was -0.843 and the “glycan array binding signal (z-score)” value [15] was 3.22. The “glycan array binding signal (z-score)” value (Gal(a1-6)Glc) was -0.747, the “glycan array binding signal (z-score)” value [16] was 4.04 and the “glycan array binding signal (z-score)” value [17] was 2.24. The “glycan array binding signal (z-score)” value [18] was 0.712, the “glycan array binding signal (z-score)” value [19] was 3.23 and the “glycan array binding signal (z-score)” value [20] was 3.37. The “glycan array binding signal (z-score)” value [21] was 2.85, the “glycan array binding signal (z-score)” value (Gal3S(b1-3)GalNAc) was -0.82 and the “glycan array binding signal (z-score)” value [22] was -0.197. For the same binder, the “glycan array binding signal (z-score)” value [23] was -0.356, the “glycan array binding signal (z-score)” value [24] was 4.79 and the “glycan array binding signal (z-score)” value [25] was 3.54. The “glycan array binding signal (z-score)” value [26] was -0.868, the “glycan array binding signal (z-score)” value [27] was -0.432 and the “glycan array binding signal (z-score)” value [28] was 1.53. For the same binder, the “glycan array binding signal (z-score)” value [29] was -0.861, the “glycan array binding signal (z-score)” value [30] was -0.74 and the “glycan array binding signal (z-score)” value [31] was -0.808. For the same binder, the “glycan array binding signal (z-score)” value [32] was 0.16, the “glycan array binding signal (z-score)” value (Man(b1-4)GlcNAc) was -0.825 and the “glycan array binding signal (z-score)” value [33] was -0.859. The “glycan array binding signal (z-score)” value [34] was -0.868, the “glycan array binding signal (z-score)” value [35] was 1.49 and the “glycan array binding signal (z-score)” value [36] was -0.818. The “glycan array binding signal (z-score)” value [37] was -0.585, the “glycan array binding signal (z-score)” value [38] was -0.853 and the “glycan array binding signal (z-score)” value [39] was -0.604. For the same binder, the “glycan array binding signal (z-score)” value [40] was 3.58, the “glycan array binding signal (z-score)” value [41] was 4.86 and the “glycan array binding signal (z-score)” value [42] was -0.646. For the same binder, the “glycan array binding signal (z-score)” value [43] was 0.057.
